Sampled rows, rich in hits. Any-hit rate of the full collection: about 8%.
Gal4-VP16 FLuc: counter-screen for ROR gamma inhibitors: Gal4-VP16 reporter. Drosophila S2 Gal4-VP16 UAS-luciferase, luminescence, 20 h. Potency, µM (top dose mostly 53.6 µM), inactives show at the top dose activity, negative = inhibition, actives largely listed as inhibitors. actives 3.5% (n = 310,000). AID 2546;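 note: Gal4-VP16 expression switched on by copper sulfate through the metallothionein promoter; potency is the fitted concentration of half-maximal effect; nearly all actives have a fitted effect of over 50% in size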
RORg inh: inhibitors of mouse ROR gamma transcriptional activity; P51450; Drosophila S2 Gal4-RORgamma UAS-luciferase reporter, 20 h; Potency, µM (highest dose often 53.6 µM), for inactives: at the highest dose activity change, negative = inhibition, most hits filed as inhibitors; actives 5.4% (n = 310,000); AID 2551; note: potency is the fitted concentration of half-maximal effect; nearly all actives have a fitted effect of over 60% in size
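Using a luciferase readout, inhibitors were identified by reduced reporter activity in Drosophila cells coexpressing a copper-inducible Gal4–ROR gamma fusion and UAS-driven Photinus luciferase, incubated 20 hr after 700 uM copper sulfate.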
ELG1 DNA repair: inhibitors of ELG1-dependent DNA repair in HEK293T cells. HEK293T ELG1-luciferase reporter, luminescence, 16 h; DNA damage induced by 5-fluorouridine. Potency, µM (series often up to 46.1 µM), for inactives: at the highest dose activity change, negative = inhibition, most hits filed as inhibitors. actives 2.3% (n = 330,000). AID 504467; note: potency is the fitted concentration of half-maximal effect; nearly all actives have a fitted effect of over 55% in size
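In this reporter screen, reduction of luminescence relative to DMSO vehicle indicated activity. Compounds and 5-fluorouridine were added together to 2,000 cells per well, incubated for 16 hr at 37 °C, then developed with ONE-Glo.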
Coupling enz: coupling enzyme interference in Giardia aldolase counter-screen; coupling enzyme system counterscreen, AmpLite Red fluorescence; activity change, negative = inhibition, % at 58.2 µM, hits read low; AID 2472; actives 0.67% (n = 290,000); in the data active = activity change below about -30%
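Fluorescence at 525 nm excitation and 598 nm emission measured inhibition of the coupled detection system without aldolase. Compounds (at 57.5 uM final) were preincubated 10 min at room temperature with coupling enzyme reagent before a 20 min substrate/AmpLite Red step.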
TSHR antagonist: antagonists of human thyroid stimulating hormone receptor; actives 0.2% (n = 330,000); TSHR-expressing cells, TSH-stimulated cAMP HTRF, 2 h; stronger effect = lower value; activity change, negative = inhibition, % at 11.5 µM;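 active = activity change below a set negative limit, meaning inhibition stronger than a set level, cut at about -70% in these data; inconclusive = activity change between two set negative limits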
Target sequence (P16473 whole entry, looked up): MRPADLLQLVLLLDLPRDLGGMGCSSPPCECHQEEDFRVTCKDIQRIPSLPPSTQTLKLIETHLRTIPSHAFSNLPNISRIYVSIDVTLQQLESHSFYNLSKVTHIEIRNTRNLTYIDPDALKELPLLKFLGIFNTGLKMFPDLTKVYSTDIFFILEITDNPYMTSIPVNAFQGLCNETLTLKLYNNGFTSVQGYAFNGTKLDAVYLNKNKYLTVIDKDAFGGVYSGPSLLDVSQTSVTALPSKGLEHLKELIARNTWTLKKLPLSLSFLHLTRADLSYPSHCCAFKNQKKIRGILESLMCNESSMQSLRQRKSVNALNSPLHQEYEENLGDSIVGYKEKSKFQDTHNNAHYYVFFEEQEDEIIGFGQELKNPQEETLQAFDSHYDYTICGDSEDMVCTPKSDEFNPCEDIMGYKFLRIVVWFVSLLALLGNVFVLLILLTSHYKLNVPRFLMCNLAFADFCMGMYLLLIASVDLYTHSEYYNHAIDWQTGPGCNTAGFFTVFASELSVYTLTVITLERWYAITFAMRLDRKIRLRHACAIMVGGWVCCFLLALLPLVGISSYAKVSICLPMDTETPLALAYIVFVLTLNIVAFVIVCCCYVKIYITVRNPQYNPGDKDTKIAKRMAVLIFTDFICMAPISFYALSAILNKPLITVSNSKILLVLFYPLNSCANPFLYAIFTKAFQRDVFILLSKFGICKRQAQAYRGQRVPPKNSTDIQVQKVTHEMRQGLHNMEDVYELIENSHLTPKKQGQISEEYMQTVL
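Read-out is FRET at 665 nm (cryptate excitation 337 nm) from a cryptate-tagged anti-cAMP antibody, competed by cell cAMP against cAMP-d2. Compounds are tested on freshly harvested TSHR cells challenged with 4nM TSH (EC80) for 2 hours at 37 deg C.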
Active calls of the source: *; [ ] = remark or other dose. Unless noted, calls come from the whole dose curve; as a rule, active = well fitted curve in the direction sought with a large enough effect; inconclusive = small, poorly fitted or top-dose-only effect, or another doubt; inactive = no such curve, though single readings can be large; an effect the other way counts as inactive or inconclusive. % is set by controls: 0 for no effect and ±100 for the full control effect.

How did COc1cc(C(=O)Nc2sc3c(c2C(=O)O)CCC(C)C3)cc(OC)c1OC (stereo not given) do in these assays?
Gal4-VP16 FLuc: -12.5%; RORg inh: -18.5%; ELG1 DNA repair: 2.91µM*; Coupling enz: 10.3; TSHR antagonist: -27.2

How did CCOC(=O)c1sc(NC(=O)/C=C/c2ccc(F)cc2)nc1C do in these assays?
Gal4-VP16 FLuc: -2.1%; RORg inh: 11.7%; ELG1 DNA repair: -1.0%; Coupling enz: -4.9; TSHR antagonist: 2.0

What do the screens show for `CSc1nc(Sc2ccc(Cl)cc2)c2ccccc2n1`?
Gal4-VP16 FLuc: -10.7%; RORg inh: 15.8µM*; ELG1 DNA repair: inconclusive; Coupling enz: -0.3; TSHR antagonist: -8.2

Results for COc1cccc(-n2cc(CNC(=O)C3CCC(=O)N(C4CC4)C3)cn2)c1 (stereo not given) ?
Gal4-VP16 FLuc: 0.3%; RORg inh: -0.7%; ELG1 DNA repair: 8.0%; Coupling enz: -0.2; TSHR antagonist: 3.8

What do the screens show for `O=C(CSc1nc2ccccc2nc1N1CCCC1)Nc1ccc(F)cc1`?
Gal4-VP16 FLuc: -9.9%; RORg inh: -7.5%; ELG1 DNA repair: 1.3%; Coupling enz: -0.2; TSHR antagonist: 11.1

What do the screens show for `Cc1cccc(N2CCN(C(=O)C3CCN(S(=O)(=O)c4c(C)noc4C)CC3)CC2)c1C`?
Gal4-VP16 FLuc: inconclusive; RORg inh: 29.9%; ELG1 DNA repair: 13µM*; TSHR antagonist: -12.0

How did CCC(=O)Nc1nc(-c2ccc3c(c2)CC(C)N3S(C)(=O)=O)cs1 (stereo not given) do in these assays?
Gal4-VP16 FLuc: -0.1%; RORg inh: 26.1%; ELG1 DNA repair: inconclusive; Coupling enz: -3.5; TSHR antagonist: 23.5

How did CCCC/C(C)=N/NC(=O)CN(c1ccc(Br)cc1)S(=O)(=O)c1ccccc1 do in these assays?
Gal4-VP16 FLuc: 1.2%; RORg inh: 10.7%; ELG1 DNA repair: 4.8%; Coupling enz: 2.7; TSHR antagonist: -2.7

Results for CNC(=O)c1[nH]cnc1C(=O)N[C@@H](CCCCNC(=O)OC(C)(C)C)C(=O)OC(C)(C)C ?
Gal4-VP16 FLuc: 3.3%; RORg inh: -31.7%; ELG1 DNA repair: 0.0%; Coupling enz: 0.4; TSHR antagonist: -4.4

What do the screens show for `C=C1C[C@H](O)[C@@H]2[C@H](OC(=O)[C@H]2C)[C@H]2[C@H](C)[C@@H](O)C[C@@H]12`?
ELG1 DNA repair: 9.8%; TSHR antagonist: 14.4

What do the screens show for `COc1ccc(Cc2nnc3sc(SCC(=O)Nc4ccccc4)nn3c2=O)cc1OC`?
ELG1 DNA repair: -5.4%; TSHR antagonist: -11.3

How did NC(=O)c1ccc(NC(=O)c2cccc3c2OCCCO3)cc1 do in these assays?
Gal4-VP16 FLuc: -8.6%; RORg inh: 9.3%; ELG1 DNA repair: -0.4%; Coupling enz: -1.6; TSHR antagonist: -2.2

Results for CCOc1ccc(C(=O)NCC2CCN(CC3CCCCC3)CC2)cc1 ?
Gal4-VP16 FLuc: -0.2%; RORg inh: 9.2%; ELG1 DNA repair: 15.6%; Coupling enz: 0.5; TSHR antagonist: 7.5

How did COc1cccc(CN=CC2=C(O)CC(C)(C)CC2=O)c1OC do in these assays?
Gal4-VP16 FLuc: 21.6%; RORg inh: 15.5%; ELG1 DNA repair: 14.8%; Coupling enz: -0.3; TSHR antagonist: -0.9

Results for O=C(COC(=O)CNC(=O)c1ccccc1)Nc1nnc(-c2ccccc2)o1 ?
ELG1 DNA repair: inconclusive; TSHR antagonist: 8.0

Results for Cc1cc(C(=O)NNC(=O)c2ccc(C(F)(F)F)cc2)no1 ?
Gal4-VP16 FLuc: 2.5%; RORg inh: 5.6%; ELG1 DNA repair: 0.5%; Coupling enz: 3.3; TSHR antagonist: 0.4

Results for N#CCCn1nc(-c2ccc([N+](=O)[O-])cc2)cc1Nc1ccccc1NC(=O)C(F)(F)F ?
Gal4-VP16 FLuc: inconclusive; RORg inh: 41.1%; ELG1 DNA repair: 18.4µM*; Coupling enz: -0.5; TSHR antagonist: -18.6

Results for COCCn1c(C)cc(C(=O)COc2nc3ccccc3nc2C)c1C ?
Gal4-VP16 FLuc: inconclusive; RORg inh: 30.7%; ELG1 DNA repair: 23.1µM*; Coupling enz: 0.6; TSHR antagonist: -1.7

What do the screens show for `CCCn1c(=N)n(CC(=O)c2ccc([N+](=O)[O-])cc2)c2ccccc21`?
Gal4-VP16 FLuc: -7.7%; RORg inh: 1.58µM*; ELG1 DNA repair: -13.7%; Coupling enz: -17.8; TSHR antagonist: -12.0

What do the screens show for `COCC(=O)Nc1nc2n(n1)C(c1ccccc1)CC(c1ccc(OC)cc1)N2` (stereo not given)?
Gal4-VP16 FLuc: 0.4%; RORg inh: -4.3%; ELG1 DNA repair: -10.0%; Coupling enz: 1.2; TSHR antagonist: 6.4

What do the screens show for `CC(C)(C)c1ccc(OCCC(=O)NCC(c2cccs2)N2CCOCC2)cc1` (stereo not given)?
ELG1 DNA repair: -7.6%; TSHR antagonist: -3.4

What do the screens show for `O=C(c1ccccc1)[C@@H]1[C@@H](C(=O)c2ccc(F)cc2)[C@@]2(C(=O)Nc3ccccc32)[C@H]2c3ccccc3C=CN12`?
Gal4-VP16 FLuc: -11.8%; RORg inh: -39.5%; ELG1 DNA repair: inconclusive; Coupling enz: -30.9*; TSHR antagonist: -5.6

Results for CSC(=S)N/N=C/c1ccc(N(C)C)cc1 ?
Gal4-VP16 FLuc: 2µM*; RORg inh: 0.251µM*; ELG1 DNA repair: inconclusive; Coupling enz: -1.5; TSHR antagonist: 6.9

What do the screens show for `COc1ccc(/C=N/n2c(SC)nnc2-c2ccccc2)cc1C`?
Gal4-VP16 FLuc: 20.7%; RORg inh: -9.4%; Coupling enz: 21.0

Results for Cc1cc(=O)n2nc(N3CCC(C(=O)NCc4ccc(Cl)cc4)CC3)sc2n1 ?
Gal4-VP16 FLuc: -2.7%; RORg inh: 25.1%; ELG1 DNA repair: -3.9%; TSHR antagonist: 11.8

Results for COC1=CC(=O)C(O)=C/C1=C\C=C\c1ccccc1 ?
Gal4-VP16 FLuc: 12.6µM*; RORg inh: -94.6%; Coupling enz: -17.0

What do the screens show for `O=C(CCNc1ccc(F)cc1)c1cccc([N+](=O)[O-])c1`?
Gal4-VP16 FLuc: inconclusive; RORg inh: 12.6µM*; ELG1 DNA repair: 24.9%; Coupling enz: -1.0; TSHR antagonist: -1.4

How did N#Cc1ccc(OCC(=O)N/N=C2/CC(c3ccccc3)Oc3ccccc32)cc1 (stereo not given) do in these assays?
Gal4-VP16 FLuc: 11.2µM*; RORg inh: 11.2µM*; ELG1 DNA repair: -4.2%; Coupling enz: -1.0; TSHR antagonist: -13.4

What do the screens show for `Cc1cccc(NC(=O)c2nc[nH]c2C(=O)N[C@@H](Cc2ccccc2)C(=O)OCc2ccccc2)c1`?
Gal4-VP16 FLuc: 10µM*; RORg inh: 2.24µM*; ELG1 DNA repair: -0.9%; Coupling enz: 2.2; TSHR antagonist: -1.4

What do the screens show for `Cc1cccc(NC(=S)N(CCN2CCOCC2)Cc2ccccc2F)c1`?
Gal4-VP16 FLuc: -69.1%; RORg inh: 12.6µM*; ELG1 DNA repair: -8.4%; Coupling enz: -4.2; TSHR antagonist: 14.2

How did COc1cc(N/N=C/c2ccc(N(C)C)cc2)ncn1 do in these assays?
Gal4-VP16 FLuc: inconclusive; RORg inh: inconclusive; ELG1 DNA repair: inconclusive; Coupling enz: 1.6; TSHR antagonist: -7.8

Compound activity from PubChem.
